# Source: PubChem BioAssay (NCATS)
# Several values for one entry are separate records, joined by “and”; a condition that tells them apart may be missing. Identical values can stand only once. Values without a mark were called inactive. Results filed as inconclusive are left out. Where a call stands in place of a potency, no number is given. Activity calls are given as the source filed them. The call rests on the fitted dose curve; in most records, active means well fitted curve in the direction sought with a large enough effect; inconclusive means small, poorly fitted or top-dose-only effect, or another doubt; inactive means no such curve, though single readings can be large; an effect the other way counts as inactive or inconclusive.
# Key:
# [1] = system: Zika virus NS2B-NS3 protease (unlinked complex); assay: Primary screen GU Rhodamine qHTS for Zika virus inhibitors: Unlinked NS2B-NS3 protease assay (AID 1347159); further: nearly all actives have a fitted effect of over 60% in size; further: potency means the concentration at half of the fitted maximal effect
# How it was run: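 Percent inhibition derives from the 15-min fluorescence change (ex 480, em 540 nm), normalized to no-enzyme and no-inhibitor wells. Reactions contained 25 nM NS2B-NS3 complex and 1.5 microM substrate in 10 mM Tris-HCl pH 8.0.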
# [2] = system: Zika virus NS2B-NS3 protease (linked construct); assay: Primary screen NINDS Rhodamine qHTS for Zika virus inhibitors (AID 1347160); further: nearly all actives have a fitted effect of over 55% in size; further: potency means the concentration at half of the fitted maximal effect
# How it was run: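 In 10 mM Tris-HCl pH 8.0 containing 0.01% Tween 20, linked NS2B-NS3 protease (25 nM final) is exposed to test compounds for 15 min. Cleavage of 1.5 microM Rhodamine110 substrate is tracked by fluorescence over 15 min.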
# [3] = Confirmatory screen NINDS Rhodamine qHTS for Zika virus inhibitors (AID 1347161); further: nearly all actives have a fitted effect of over 60% in size; further: potency means the concentration at half of the fitted maximal effect;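 on activity change, negative = inhibition: purified Zika NS2B-NS3 protease with linked NS2B cofactor domain and Rhodamine110 peptide substrate; series mostly up to about 110 µM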
# How it was run: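 Purified NS2B-NS3 protease with the NS2B hydrophilic domain joined by a flexible linker (25 nM) in 10 mM Tris-HCl pH 8.0, 0.01% Tween 20, preincubated 15 min at RT with compound; Rhodamine110 peptide substrate 1.5 µM; fluorescence change over 15 min; 4-parameter Hill fit.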
# [4] = system: Zika virus NS2B-NS3 protease (linked); assay: 384 well plate NINDS AMC confirmatory qHTS for Zika virus inhibitors (AID 1347163); further: nearly all actives have a fitted effect of over 50% in size; further: potency means the concentration at half of the fitted maximal effect;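 on activity change, negative = inhibition: fluorescence of AMC released from Ac-VKTGKR-AMC peptide cleaved by the protease; top concentration of the series differs between compounds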
# How it was run: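 Linked NS2B-NS3 protease (final 5 nM, 30 nM or 60 nM) was preincubated with compounds (final up to 1 mM) for ~15 minutes. Ac-VKTGKR-AMC substrate (final 30 microM) then reacted for 25 minutes at room temperature in the dark. Fluorescence (ex 355/em 460 nm) was normalized to no-enzyme and no-inhibitor controls.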
# [5] = system: Zika virus NS2B-NS3 protease (linked construct); assay: 384 well plate NINDS Rhodamine confirmatory qHTS for Zika virus inhibitors (AID 1347164);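 further: fluorescence from protease cleavage of Ac-LKRR-rhodamine 110 substrate; nearly all actives have a fitted effect of over 65% in size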; further: potency means the concentration at half of the fitted maximal effect; on activity change, negative = inhibition: top concentration of the series differs between compounds
# How it was run: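 Fluorescence read at ex 485 nm/em 538 nm, 25 min after adding 10 microM Ac-LKRR-Rd substrate at room temperature in the dark; signal normalized to no-enzyme and no-inhibitor controls. Enzyme final 5, 30 or 60 nM; compounds, ~15 min preincubation.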
# [6] = Vero cells viability qHTS for Zika virus inhibitors (AID 1347167)
# How it was run: (§1)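 Counter-screen for cytotoxicity of hits from NS2B-NS3 protease qHTS. Overnight-attached cells (2.5 x 10^5 cells/mL, DMEM/4% FBS) were dosed in titration, incubated 24 to 48 hours, then assayed by CellTiter Glo.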
# [7] = qHTS to identify inhibitors of the type 1 interferon - major histocompatibility complex class I in skeletal muscle: primary screen against the NCATS LOPAC collection (AID 1347405);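 further: lytic HiBiT luminescence reporting HLA-B protein level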
# How it was run: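 CRISPR-engineered immortalized human myoblasts (C25cl48) with HiBiT fused to endogenous HLA-B*08:01, stimulated with 4 ng/ml IFN-beta. LOPAC compounds tested as a 7-point 1:4.3 titration (top 46 uM final), 24 h at 37 C; lytic HiBiT luminescence read.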
# [8] = qHTS for inhibitors of adenylyl cyclases using a fission yeast platform: a pilot screen against the NCATS LOPAC library (AID 1347410)
# How it was run: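 Read-out: fbp1-GFP fluorescence by laser scanning cytometry (488 nm laser), a gain of signal when AC/cAMP-PKA signalling is inhibited. Strain CHP2027 expressing AC9, GNAS and PDE4D2; compounds at up to 57 µM; 18 h, 30C.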
# [9] = Validation qHTS assay for inhibitors of Activation Induced Cytidine Deaminase (AID): UDG Counterscreen signal (AID 1347427)
# How it was run: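 Counterscreen read of UDG activity (2 U/mL, 4/3x) in the FRET deamination format with AID (1 uM, 4/3x), DJC20/DJC23 substrates (250 nM, 4x), 4 h at room temperature. NaOH stop, fluorescence at 560 ex/665 em.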
# [10] = molecular target: Single-stranded DNA cytosine deaminase (Homo sapiens) (UniProt Q9GZX7); assay: Validation qHTS assay for inhibitors of Activation Induced Cytidine Deaminase (AID): AID signal (AID 1347429)
# Single-stranded DNA cytosine deaminase (Homo sapiens), sequence (Q9GZX7 whole entry, looked up): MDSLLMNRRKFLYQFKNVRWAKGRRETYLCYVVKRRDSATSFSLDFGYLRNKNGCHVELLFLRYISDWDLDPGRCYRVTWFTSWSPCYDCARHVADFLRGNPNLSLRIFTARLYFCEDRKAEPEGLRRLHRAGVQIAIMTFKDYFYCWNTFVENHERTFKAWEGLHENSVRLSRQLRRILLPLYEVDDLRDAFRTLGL
# How it was run: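 FRET deamination assay: 1 uM AID (4/3x stock) with UDG, compound up to 114 uM, then 250 nM DJC20/DJC23 substrate (4x stock) for 4 hr at room temperature. NaOH added, 30 min; fluorescence read 540/590 nm.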
# [11] = Primary qHTS for inhibitors of La Crosse Virus (LACV) - induced cell death in SH-SY5Y cells (AID 1508616);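 further: top concentration of the series differs between compounds; higher means more rescue of cells from virus-induced death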
# How it was run: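 SH-SY5Y cells (6000/well) plated 24 h, then given compounds by pin transfer and LACV at 0.01 MOI for 6 days at 37C. Viability measured by ATPLite luminescence, normalized to infected DMSO and uninfected DMSO.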
# [12] = molecular target: Calcium and integrin-binding protein 1 (Homo sapiens) (UniProt Q99828); assay: Validation qHTS for Identification of Calcium Integrin Binding protein 1 (CIB1) Competitor (AID 1508618)
# Calcium and integrin-binding protein 1 (Homo sapiens), sequence (Q99828 whole entry, looked up): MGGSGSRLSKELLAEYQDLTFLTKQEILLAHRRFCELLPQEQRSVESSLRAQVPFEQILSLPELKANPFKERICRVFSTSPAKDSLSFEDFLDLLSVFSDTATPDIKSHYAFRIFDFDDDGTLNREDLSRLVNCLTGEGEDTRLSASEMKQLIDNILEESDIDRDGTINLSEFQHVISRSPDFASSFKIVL
# How it was run: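 CIB1-GST (1 uM final) incubated 15 min at room temperature with compounds (up to 114 uM), then FITC-labelled alphaIIb peptide (100 nM) added. FP read (Ex 480/Em 540) after 15 min, pH 7.4 buffer containing 5 mM CaCl2.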
# [13] = molecular target: Calcium and integrin-binding protein 1 (Homo sapiens) (UniProt Q99828); assay: Primary qHTS for Identification of Calcium Integrin Binding Protein 1 (CIB1) Competitor (AID 1508620);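 further: GST tagged CIB1 binding a fluorescein labelled alphaIIb integrin peptide tracer; top concentration of the series differs between compounds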
# How it was run: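 Fluorescence polarization competition: CIB1-GST (1 uM final) preincubated with compound 15 min at room temperature, then FITC-labeled alphaIIb peptide (100 nM final) added for another 15 min. Polarization read at Ex 480/Em 540.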
# [14] = qHTS to identify inhibitors of the type 1 interferon - major histocompatibility complex class I in skeletal muscle: primary screen against the NCATS Mechanism Interrogation Plate v5.0 (MIPE) Libary (AID 1347411); further: nearly all actives have a fitted effect of over 65% in size; further: potency means the concentration at half of the fitted maximal effect
# How it was run: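 Immortalized human myoblasts (C25cl48) with HiBit knocked into endogenous HLA-B*08:01 were stimulated with 4 ng/ml IFN-beta and given compounds in 11-point 1:3 titration from 46 uM. After 24 h at 37 C, lytic HiBiT luminescence was read.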
# [15] = HepG2 cells viability qHTS for Zika virus inhibitors (AID 1347168); further: potency means the concentration at half of the fitted maximal effect
# How it was run: as §1
# [16] = Tertiary RLuc qRT-PCR qHTS assay for Zika virus inhibitors (AID 1347169); further: nearly all actives have a fitted effect of over 55% in size; further: potency means the concentration at half of the fitted maximal effect; on activity change, negative = inhibition: top concentration of the series differs between compounds
# How it was run: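 Luminescence read-out: live-cell Renilla luciferase substrate applied to infected Vero cells, signal measured after 1-1.5 hrs. Cells had received compound before ZIKV-RLuc (Cambodian strain, MOI 1-2) infection and were incubated 48-72 hrs at 37 degrees C.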
smiles,measurement,setting,value
O=c1c2ccccc2nc2n1CCc1c-2[nH]c2ccccc12,Potency,[1],inactive
same,Potency,[2],inactive
same,Potency,[3],62.2 µM (active)
same,Potency,[4],inactive
same,Potency,[5],56.2 µM (active)
same,Potency,[6],inactive
same,outcome,[7],inactive
same,outcome,[8],inactive
same,outcome,[9],inactive
same,outcome,[10],inactive
same,outcome,[11],inactive
same,outcome,[12],inactive
same,outcome,[13],inactive
C[C@@H]1COC(Nc2ccc3ncnc(Nc4ccc(OCc5nccs5)c(Cl)c4)c3c2)=N1,Potency,[1],inactive
same,Potency,[2],inactive
same,Potency,[14],16.5 µM (active)
same,outcome,[13],inactive
CN1CCC(CNc2ccc3ncc(-c4cccc(OC(F)(F)F)c4)n3n2)CC1,Potency,[1],inactive
same,Potency,[2],inactive
same,Potency,[3],inactive
same,Potency,[15],11.7 µM (active)
same,Potency,[14],14.7 µM (active)
same,outcome,[13],inactive
Nc1ncnc2c1c(-c1cnc3[nH]ccc3c1)nn2C1CCCC1,Potency,[1],inactive
same,Potency,[2],inactive
same,Potency,[14],0.829 µM (active)
same,outcome,[13],inactive
CCCn1c(=O)c2[nH]c(-c3cnn(Cc4cccc(C(F)(F)F)c4)c3)nc2n(CC)c1=O,Potency,[1],inactive
same,Potency,[2],inactive
same,Potency,[14],inactive
same,outcome,[13],inactive
Cc1ccc(C(=O)Nc2ccc(CN3CCN(C)CC3)c(C(F)(F)F)c2)cc1C#Cc1cnc2cccnn12,Potency,[1],inactive
same,Potency,[2],inactive
same,Potency,[14],4.15 µM (active)
same,outcome,[13],inactive
COc1cccc(Nc2c(C(N)=O)cnc3c(C)cc(S(=O)(=O)c4cccc(C(=O)N(C)C)c4)cc23)c1,Potency,[1],inactive
same,Potency,[2],inactive
same,Potency,[14],inactive
same,outcome,[13],inactive
CCN(CC)CCNC(=O)c1ccc2nc(-c3ccccc3)c(-c3ccc(CN4CCC(n5c(=O)[nH]c6ccccc65)CC4)cc3)nc2c1,Potency,[1],inactive
same,Potency,[2],inactive
same,Potency,[14],6.58 µM (active)
same,outcome,[13],inactive
NCC(=O)Nc1ccc(-n2nc(C(F)(F)F)cc2-c2ccc3c(ccc4ccccc43)c2)cc1,Potency,[1],inactive
same,Potency,[2],inactive
same,Potency,[14],inactive
same,outcome,[13],inactive
Cc1cc(CN2CCN(c3c(Br)cnc4nc(-c5ccc(N6CCN(C)CC6)cc5)[nH]c34)CC2)no1,Potency,[1],inactive
same,Potency,[2],inactive
same,Potency,[3],inactive
same,Potency,[4],inactive
same,Potency,[14],6.58 µM (active)
same,outcome,[13],inactive
CCc1c2c(nc3ccc(O)cc13)-c1cc3c(c(=O)n1C2)COC(=O)[C@]3(O)CC,Potency,[1],inactive
same,Potency,[2],10 µM (active)
same,Potency,[3],inactive
same,Potency,[16],0.0658 µM (active)
same,Potency,[14],1.17 µM (active)
same,outcome,[13],inactive
Clc1cccc(-n2nnnc2NCc2ccccc2Oc2ccccn2)c1Cl,Potency,[1],inactive
same,Potency,[2],inactive
N#Cc1c(O)c2c(-c3ccc(-c4ccccc4O)cc3)csc2[nH]c1=O,Potency,[1],2 µM (active)
same,Potency,[2],2.51 µM (active)
same,Potency,[3],2.2 µM (active) and 2.48 µM (active)
same,Potency,[4],8.91 µM (active)
same,Potency,[5],inactive
same,Potency,[6],inactive
same,Potency,[15],inactive
same,Potency,[16],inactive
same,Potency,[14],inactive
same,outcome,[13],inactive
CCOC(=O)C1=C(C)NC2=C(C(=O)CC(C)(C)C2)C1c1ccc(-c2ccccc2)cc1 (configuration not stated),Potency,[1],inactive
same,Potency,[2],inactive
same,Potency,[3],inactive
same,Potency,[4],inactive
same,Potency,[5],inactive
same,Potency,[6],inactive
same,Potency,[15],inactive
same,Potency,[14],3.3 µM (active)
CNC(=O)c1cc(Oc2ccc(NC(=O)Nc3cc(C(C)(C)C)nn3-c3ccc4ncccc4c3)c(F)c2)ccn1,Potency,[1],inactive
same,Potency,[2],inactive
same,Potency,[14],8.29 µM (active)
same,outcome,[13],inactive
CC(C)c1cc(-c2n[nH]c(=O)n2-c2ccc3c(ccn3C)c2)c(O)cc1O,Potency,[1],inactive
same,Potency,[2],inactive
same,Potency,[14],0.0262 µM (active)
same,outcome,[13],inactive
C=CC(=O)Nc1cccc(Oc2nc(Nc3ccc(N4CCN(C)CC4)cc3)ncc2Cl)c1,Potency,[1],inactive
same,Potency,[2],inactive
same,Potency,[14],16.5 µM (active)
same,outcome,[13],inactive
O=C1CCC[C@@H]2[C@H]3CCC[N+]4([O-])CCC[C@@H](CN12)[C@@H]34 (some centres not stated),Potency,[1],inactive
same,Potency,[2],inactive
same,Potency,[14],inactive
same,outcome,[13],inactive
CNC(=O)c1c(F)cccc1Nc1nc(Nc2cc3c(cc2OC)CCN3C(=O)CN(C)C)nc2[nH]ccc12,Potency,[1],inactive
same,Potency,[2],inactive
same,Potency,[14],7.39 µM (active)
same,outcome,[13],inactive
CCCCCCCCCC(=O)N[C@@H](Cc1c[nH]c2ccccc12)C(=O)N[C@H](CC(N)=O)C(=O)N[C@@H](CC(=O)O)C(=O)N[C@@H]1C(=O)NCC(=O)N[C@@H](CCCN)C(=O)N[C@@H](CC(=O)O)C(=O)N[C@H](C)C(=O)N[C@@H](CC(=O)O)C(=O)NCC(=O)N[C@H](CO)C(=O)N[C@@H]([C@@H](C)CC(=O)O)C(=O)N[C@@H](CC(=O)c2ccccc2N)C(=O)O[C@@H]1C,Potency,[1],inactive
same,Potency,[2],inactive
same,Potency,[14],inactive
same,outcome,[13],inactive
CC(C)c1nn(-c2c(Cl)cccc2Cl)c2nc(Cc3ccc(OCCO)cc3)[nH]c(=O)c12,Potency,[1],inactive
same,Potency,[2],inactive
same,Potency,[14],0.0294 µM (active)
same,outcome,[13],inactive
CC(=O)c1c(C)c2cnc(Nc3ccc(N4CCNCC4)cn3)nc2n(C2CCCC2)c1=O,"activity change, negative = inhibition",[1],5.34% [at 11.5 µM]
same,"activity change, negative = inhibition",[2],8.21% [at 4.91 µM]
same,Potency,[14],14.7 µM (active)
same,outcome,[13],inactive
Cc1nc(Nc2n[nH]c3c2CN(C(=O)N[C@H](CN(C)C)c2ccccc2)C3(C)C)c2sccc2n1,Potency,[1],inactive
same,Potency,[2],inactive
same,Potency,[14],0.0523 µM (active)
same,outcome,[13],inactive
COc1cc(-c2nn(C3CCC(N4CCN(C(C)=O)CC4)CC3)c3ncnc(N)c23)ccc1NC(=O)c1cc2ccccc2n1C (configuration not stated),Potency,[1],inactive
same,Potency,[2],inactive
same,Potency,[14],inactive
same,outcome,[13],inactive
CNC(=O)c1nn(C)c2c1C(C)(C)Cc1cnc(Nc3ccc(N4CCN(C)CC4)cc3)nc1-2,Potency,[1],inactive
same,Potency,[2],inactive
same,Potency,[14],5.23 µM (active)
same,outcome,[13],inactive
CC(C)c1noc(N2CCC(COc3ccc(-c4ccc(S(C)(=O)=O)cc4)nc3)CC2)n1,Potency,[1],inactive
same,Potency,[2],inactive
same,Potency,[14],inactive
same,outcome,[13],inactive
